Inconclusive results are not listed. Unmarked numbers belong to inactive results.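 How the source made its calls, unless noted: active means viability at or below 27.92% in each of two runs, the all-compound median minus 4 SD; inconclusive means no clear call, values can overlap the other calls; inactive means the rest.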
Assay: viability of HCT116 without oncogenic beta-catenin – human colon tumor cells, pilot screen (AID 823;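 active means cell viability at or below a set limit in both duplicate runs, the limit being the all-compound median minus 4 SD, cut at about 23% in these data, passing the limit was not always enough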;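 further: 0% = wells killed by 20 µM Hyamine and 100% = untreated DMSO cell wells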)
Settings: HCT116 beta-catenin knockout viability, CellTiter-Glo, 60 h; at 10 µM; hits give low values

Question: Which viability does the source give for `Cc1cc(Nc2ccc(F)cc2C)n2nc(C)nc2n1` here?
Answer: The viability was 101%.

Question: For `CC(=O)c1cccc(NC(=O)Cn2cc3c(n2)CCCC3)c1`, which viability is on record?
Answer: The viability was 97.5%.

Question: For `O=C(Nc1nc(-c2cccs2)cs1)c1ccc(S(=O)(=O)N2CCCCC2)cc1`, which viability is on record?
Answer: The viability was 71.7%.

Question: Which viability does the source give for `Cc1cc(OCCN2CCCC2)ccc1C(C)C` here?
Answer: Its viability is 89.1%.

Question: For `CCN1C(=O)c2ccccc2S(=O)c2ccc(C(=O)N3CCN(C(=O)c4ccco4)CC3)cc21` (stereo not given), which viability is on record?
Answer: The viability was 101%.

Question: Which viability does the source give for `N#Cc1c(SCC(N)=O)nc2c(c1-c1ccc(O)cc1)CCCC2` here?
Answer: Its viability is 94.5%.

Question: For `COCCCN1CC23C=CC(O2)C(C(=O)O)C3C1=O` (stereo not given), which viability is on record?
Answer: Its viability is 102%.

Question: For `COC(=O)C1C(O)=C(C=NCC(C)N=CC2=C(O)C(C(=O)OC)C(C)(C)CC2=O)C(=O)CC1(C)C` (stereo not given), which viability is on record?
Answer: Its viability is 92.4%.

Question: With `CN1CCc2c(c3ccccc3n2Cc2ccccc2)C1` as the compound, how does the viability read?
Answer: Its viability is 57.9%.

Question: For `CC(=O)c1c(C)[nH]c(C(=O)N2c3ccccc3CC2C)c1C` (stereo not given), which viability is on record?
Answer: The viability was 92.3%.

Question: With `Cc1ccc(-c2nn3c(C)nnc3s2)cc1NC(=O)COc1ccc(Cl)cc1` as the compound, how does the viability read?
Answer: The viability was 93.8%.

Question: With `O=C(c1cc(-c2cccc(O)c2)on1)N1CCCCC1` as the compound, how does the viability read?
Answer: The viability was 101%.

Question: For `CCOC(=O)c1oc2cc(O)ccc2c(=O)c1-c1ccccc1OC`, which viability is on record?
Answer: Its viability is 98.4%.

Question: With `COc1ccc(C(=O)c2cn[nH]c2-c2cc(Cl)ccc2O)cc1` as the compound, how does the viability read?
Answer: The viability was 87.7%.

Question: With `O=C(Nc1nnc(-c2ccc(Cl)s2)o1)C1CCCCC1` as the compound, how does the viability read?
Answer: The viability was 68.4%.

Question: Which viability does the source give for `CN(C)c1ccc(NC(=O)c2cccc(N3C(=O)CCC3=O)c2)cc1` here?
Answer: The viability was 106%.

Question: Which viability does the source give for `Cc1onc(-c2ccccc2Cl)c1C(=O)N1CCCCC1C(=O)O` (stereo not given) here?
Answer: Its viability is 96.6%.

Question: Which viability does the source give for `COc1ccc(OCC(=O)Nc2ccccc2OC)cc1` here?
Answer: The viability was 105%.

Question: With `COC(=O)c1ccc2c(=O)n3c(nc2c1)SCC(c1ccccc1)=N3` as the compound, how does the viability read?
Answer: Its viability is 95.1%.

Question: For `CCOC(=O)Nc1ccc2c(c1)N(C(=O)N(CC)CC)c1ccccc1CC2`, which viability is on record?
Answer: Its viability is 71.6%.

Question: For `Cc1c(C(=O)Nc2ccc(F)cc2)oc2ccc(S(=O)(=O)N3CCCC3)cc12`, which viability is on record?
Answer: The viability was 101%.

Question: Which viability does the source give for `COc1cc(OC)cc(-c2nc(-c3ccc(Br)cc3)no2)c1` here?
Answer: Its viability is 94%.

Question: For `O=C(Nc1nnc(-c2ccccc2)o1)c1nc2ccccc2s1`, which viability is on record?
Answer: The viability was 93.8%.

Question: Which viability does the source give for `Cc1c(C(=O)NCc2cccnc2)oc2ccccc12` here?
Answer: The viability was 99.2%.

Question: Which viability does the source give for `Cc1cccn2cc(-c3ccc(F)cc3)nc12` here?
Answer: Its viability is 87.2%.

Question: Which viability does the source give for `O=C(NCCN1CCOCC1)c1ccc2c(c1)ncn2C1CCCC1` here?
Answer: The viability was 106%.

Question: With `COC(=O)CSc1nc2ccccc2nc1SCC(=O)OC` as the compound, how does the viability read?
Answer: Its viability is 93.4%.

Question: Which viability does the source give for `O=C(O)c1ccccc1C(=O)NCc1ccccc1` here?
Answer: The viability was 99.3%.

Question: Which viability does the source give for `CC(C)(C)SCCNS(=O)(=O)c1ccc(F)cc1` here?
Answer: Its viability is 94.2%.

Question: For `COC(=O)C1C(=O)c2c([nH]c(C(=O)OC3CCCCC3)c2C)CC1C` (stereo not given), which viability is on record?
Answer: The viability was 107%.

Question: With `O=S(=O)(CCc1nnc(-c2ccccc2)o1)c1ccc2ccccc2c1` as the compound, how does the viability read?
Answer: The viability was 89.8%.

Question: With `O=C(Cn1cnc2c(cnn2-c2ccccc2)c1=O)c1ccc(Cl)cc1` as the compound, how does the viability read?
Answer: The viability was 94.3%.

Question: For `O=C(c1ccc2nc(N3CCOCC3)sc2c1)N1CCN(C(=O)c2ccco2)CC1`, which viability is on record?
Answer: Its viability is 105%.

Question: For `O=C(CCn1c(=O)sc2ccccc21)NCc1ccccc1`, which viability is on record?
Answer: Its viability is 107%.

Question: Which viability does the source give for `CC1(C)Oc2ccc3ccc(=O)oc3c2/C(=C/N)C1=O` here?
Answer: The viability was 88.5%.

Question: Which viability does the source give for `COc1ccc(C2N3CC4(C)CN2CC(C)(C3)C4=O)cc1OC` (stereo not given) here?
Answer: Its viability is 102%.

Question: For `O=C(NCCn1ccc2ccccc21)c1ccc2c(c1)OCO2`, which viability is on record?
Answer: The viability was 101%.

Question: With `Cc1occc1C(=O)NCc1ccc2c(c1)OCO2` as the compound, how does the viability read?
Answer: The viability was 101%.

Question: Which viability does the source give for `CC1(C)NC(C)(C)c2nonc2/C1=N\O` here?
Answer: Its viability is 99.3%.

Question: With `CCn1c(C)nc2cc(S(=O)(=O)N3CCCC3)ccc21` as the compound, how does the viability read?
Answer: The viability was 94.3%.

Assay: viability of PTEN-null HCT116 cells – cell-based, HCT116 clonal line, CellTiter-Glo, pilot screen (AID 824);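 further: 0% = 20 µM Hyamine control and 100% = vehicle cell control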
Settings: HCT116 PTEN-deleted viability, 60 h, at 10 µM, hits give low values

Question: For `Cc1cc(Nc2ccc(F)cc2C)n2nc(C)nc2n1`, which viability is on record?
Answer: Its viability is 98.7%.

Question: Which viability does the source give for `CC(=O)c1cccc(NC(=O)Cn2cc3c(n2)CCCC3)c1` here?
Answer: The viability was 96.7%.

Question: Which viability does the source give for `O=C(Nc1nc(-c2cccs2)cs1)c1ccc(S(=O)(=O)N2CCCCC2)cc1` here?
Answer: Its viability is 61.8%.

Question: With `Cc1cc(OCCN2CCCC2)ccc1C(C)C` as the compound, how does the viability read?
Answer: The viability was 91.3%.

Question: Which viability does the source give for `CCN1C(=O)c2ccccc2S(=O)c2ccc(C(=O)N3CCN(C(=O)c4ccco4)CC3)cc21` (stereo not given) here?
Answer: The viability was 92.5%.

Question: For `N#Cc1c(SCC(N)=O)nc2c(c1-c1ccc(O)cc1)CCCC2`, which viability is on record?
Answer: Its viability is 93.6%.

Question: For `COCCCN1CC23C=CC(O2)C(C(=O)O)C3C1=O` (stereo not given), which viability is on record?
Answer: The viability was 106%.

Question: Which viability does the source give for `COC(=O)C1C(O)=C(C=NCC(C)N=CC2=C(O)C(C(=O)OC)C(C)(C)CC2=O)C(=O)CC1(C)C` (stereo not given) here?
Answer: The viability was 93.7%.

Question: For `CN1CCc2c(c3ccccc3n2Cc2ccccc2)C1`, which viability is on record?
Answer: Its viability is 63.9%.

Question: With `CC(=O)c1c(C)[nH]c(C(=O)N2c3ccccc3CC2C)c1C` (stereo not given) as the compound, how does the viability read?
Answer: Its viability is 92.6%.

Question: With `Cc1ccc(-c2nn3c(C)nnc3s2)cc1NC(=O)COc1ccc(Cl)cc1` as the compound, how does the viability read?
Answer: Its viability is 90.8%.

Question: Which viability does the source give for `O=C(c1cc(-c2cccc(O)c2)on1)N1CCCCC1` here?
Answer: The viability was 103%.

Question: With `CCOC(=O)c1oc2cc(O)ccc2c(=O)c1-c1ccccc1OC` as the compound, how does the viability read?
Answer: The viability was 92%.

Question: Which viability does the source give for `COc1ccc(C(=O)c2cn[nH]c2-c2cc(Cl)ccc2O)cc1` here?
Answer: The viability was 78.7%.

Question: For `O=C(Nc1nnc(-c2ccc(Cl)s2)o1)C1CCCCC1`, which viability is on record?
Answer: The viability was 63.2%.

Question: For `CN(C)c1ccc(NC(=O)c2cccc(N3C(=O)CCC3=O)c2)cc1`, which viability is on record?
Answer: The viability was 100%.

Question: With `Cc1onc(-c2ccccc2Cl)c1C(=O)N1CCCCC1C(=O)O` (stereo not given) as the compound, how does the viability read?
Answer: Its viability is 98.6%.

Question: For `COc1ccc(OCC(=O)Nc2ccccc2OC)cc1`, which viability is on record?
Answer: The viability was 101%.

Question: Which viability does the source give for `COC(=O)c1ccc2c(=O)n3c(nc2c1)SCC(c1ccccc1)=N3` here?
Answer: The viability was 94.8%.

Question: For `CCOC(=O)Nc1ccc2c(c1)N(C(=O)N(CC)CC)c1ccccc1CC2`, which viability is on record?
Answer: The viability was 71.3%.

Question: For `Cc1c(C(=O)Nc2ccc(F)cc2)oc2ccc(S(=O)(=O)N3CCCC3)cc12`, which viability is on record?
Answer: The viability was 96%.

Question: Which viability does the source give for `COc1cc(OC)cc(-c2nc(-c3ccc(Br)cc3)no2)c1` here?
Answer: Its viability is 89.2%.

Question: For `O=C(Nc1nnc(-c2ccccc2)o1)c1nc2ccccc2s1`, which viability is on record?
Answer: The viability was 88.8%.

Question: With `Cc1c(C(=O)NCc2cccnc2)oc2ccccc12` as the compound, how does the viability read?
Answer: The viability was 87%.

Question: For `Cc1cccn2cc(-c3ccc(F)cc3)nc12`, which viability is on record?
Answer: The viability was 82.9%.

Question: Which viability does the source give for `O=C(NCCN1CCOCC1)c1ccc2c(c1)ncn2C1CCCC1` here?
Answer: Its viability is 105%.

Question: Which viability does the source give for `COC(=O)CSc1nc2ccccc2nc1SCC(=O)OC` here?
Answer: The viability was 92%.

Question: Which viability does the source give for `O=C(O)c1ccccc1C(=O)NCc1ccccc1` here?
Answer: The viability was 100%.

Question: For `CC(C)(C)SCCNS(=O)(=O)c1ccc(F)cc1`, which viability is on record?
Answer: Its viability is 89.5%.

Question: For `COC(=O)C1C(=O)c2c([nH]c(C(=O)OC3CCCCC3)c2C)CC1C` (stereo not given), which viability is on record?
Answer: The viability was 104%.

Question: Which viability does the source give for `O=S(=O)(CCc1nnc(-c2ccccc2)o1)c1ccc2ccccc2c1` here?
Answer: Its viability is 91.8%.

Question: With `O=C(Cn1cnc2c(cnn2-c2ccccc2)c1=O)c1ccc(Cl)cc1` as the compound, how does the viability read?
Answer: The viability was 90.2%.

Question: Which viability does the source give for `O=C(c1ccc2nc(N3CCOCC3)sc2c1)N1CCN(C(=O)c2ccco2)CC1` here?
Answer: The viability was 95.8%.

Question: For `O=C(CCn1c(=O)sc2ccccc21)NCc1ccccc1`, which viability is on record?
Answer: The viability was 105%.

Question: Which viability does the source give for `CC1(C)Oc2ccc3ccc(=O)oc3c2/C(=C/N)C1=O` here?
Answer: The viability was 81.7%.

Question: Which viability does the source give for `COc1ccc(C2N3CC4(C)CN2CC(C)(C3)C4=O)cc1OC` (stereo not given) here?
Answer: Its viability is 103%.

Question: With `O=C(NCCn1ccc2ccccc21)c1ccc2c(c1)OCO2` as the compound, how does the viability read?
Answer: The viability was 94.4%.

Question: Which viability does the source give for `Cc1occc1C(=O)NCc1ccc2c(c1)OCO2` here?
Answer: The viability was 99.2%.

Question: Which viability does the source give for `CC1(C)NC(C)(C)c2nonc2/C1=N\O` here?
Answer: Its viability is 102%.

Question: For `CCn1c(C)nc2cc(S(=O)(=O)N3CCCC3)ccc21`, which viability is on record?
Answer: Its viability is 88.6%.

— PubChem BioAssay
